From the supplement of paper PMC3334620
Whole data set: some 33,000 sequences, median “E-score (-0.5 to 0.5)” near -0.017, cut for the highest 2% near 0.3. The entries come from a sample that favours the highest values as a whole.

Target: T1, Sut1 (UniProt P53032)
T1 sequence: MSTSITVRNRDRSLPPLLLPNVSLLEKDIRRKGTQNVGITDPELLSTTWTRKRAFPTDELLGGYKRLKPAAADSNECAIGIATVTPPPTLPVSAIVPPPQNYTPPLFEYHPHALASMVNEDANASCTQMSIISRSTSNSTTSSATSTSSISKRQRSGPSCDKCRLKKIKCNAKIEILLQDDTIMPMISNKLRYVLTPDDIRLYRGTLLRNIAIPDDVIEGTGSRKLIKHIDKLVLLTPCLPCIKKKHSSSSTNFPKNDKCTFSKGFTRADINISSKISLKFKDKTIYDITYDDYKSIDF
Assay: PBM E-score (8-mer binding enrichment) (E-score (-0.5 to 0.5)); higher = stronger / more preferred TF binding
Details: protein concentration: 200 nM; construct: GST-full length
Summary of the method: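 GST-tagged yeast TFs (full-length or DNA-binding domain) were made by PURExpress in vitro transcription/translation and applied at about 100-200 nM to universal all-10-mer Agilent arrays. The arrays were made double-stranded by primer extension, on fresh or once-stripped slides. Bound protein was detected with fluorescent anti-GST, and scans were normalised with masliner. Each ungapped eight-base word, pooled with its reverse complement, received an E-score (modified Wilcoxon-Mann-Whitney statistic) from the Universal PBM Analysis Suite.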

Sequence	PBM E-score
ACAGTCCG	0.312
AATCTCCC	-0.268
CATGTCCC	-0.1
CCAAACAC	-0.00595
CGAGCGTC	-0.241
CCACGGAG	0.365
CTAGGTGA	-0.168
AACTAACA	0.0858
AGTTAATC	0.16
AATATTAT	0.319
AATTGAAT	0.314
GTTCGGTA	0.141
CTCCAAAG	0.0263
AATTATAC	0.308
AATAAATG	0.179
TCACCGAA	0.155
AAATGTAA	0.206
AGATCGTC	-0.0781
ATTTAATA	0.265
AGAAAGCT	0.126
GTGTTTCA	0.0164
AATAGAGC	0.0828
GTAACGGA	0.329
AATCTCCT	0.147

Sequence	PBM E-score
ACATCGGC	-0.0386
CTCCTGAA	-0.0399
GCTTCTTA	0.0688
ATAACGGC	0.00713
CCGGGCCG	0.155
GATAAATA	0.325
GCTCGCAA	-0.101
GCCCGCAA	-0.0979
GTCGGATA	0.143
AAATATTA	0.227
ACACCGCA	0.0401
ACATCTGC	-0.193
ATATATAC	0.31
CAAGTCAG	-0.0539
GTCAGGAC	-0.206
CTGGAGCC	-0.204
CGGTTTAC	0.00822
TCCACTAA	0.0668
TATCCGAA	0.304
ACCATGAG	-0.166
CAGGCCTA	-0.108
TGGCAGAA	-0.0838
CTTCGCAA	-0.0605
GATCCGAA	0.26

Sequence	PBM E-score
TATAATAA	0.298
CACCGTAC	0.0478
CAAGTTGC	0.0786
CAATATAC	0.144
GAACCGAA	0.13
CCCAACGC	-0.103
AATTGAAG	0.115
ACCTTCGG	0.147
ATCCGGAT	0.257
ACTTCGGA	0.397
ATAAACTG	0.047
CCTCCGAA	0.121
AGCTCCGG	0.466
CTCGGATC	0.204
AACTCGGG	-0.135
GTTAAAGA	0.0511
ATATAAAC	0.227
ACCGGAAA	0.268
ATGCCGGC	-0.0395
GATCCGGA	0.324
AAGATGGC	-0.0118
CATCGGCG	-0.137
AGCTCGGA	0.336
ATCGATCA	0.0202

Sequence	PBM E-score
AACACTCC	0.256
ATAATATG	0.286
GTTAGTCA	-0.0461
ACAACTCA	0.13
ACTCCGCA	0.473
GTTCGACA	-0.0722
CGAAATAC	0.215
ATGTAGTC	0.18
CTCGGAGA	0.419
CGTTCACA	0.0405
ATCAGTTA	0.204
CTATATAC	0.287
CGCCGGGC	0.00809
CATAACAA	0.179
AAGCCATC	0.0153
ACCTTTGG	-0.287
CTCAGTTC	-0.0325
GCCCGACA	-0.106
AACTATAA	0.204
AGGTTAGG	-0.0421
GGACTTAC	0.352
CTTAAAGA	0.111
TCTAATAA	0.173
ACAATTTC	0.0702

Sequence	PBM E-score
CCGACAAG	0.115
TAATAAAA	0.332
ACTTTGCG	0.0957
AGTCCGAT	0.486
AATGCTTG	-0.238
GCCTAGGA	-0.122
CAGACTCC	0.0916
AAAGTAAT	0.204
ATACTCCG	0.487
CGCCCGGA	0.361
CGTCCGCA	-0.177
GGACCGTA	-0.172
GCGACTCC	0.119
TAATCGGA	0.308
CTTTTGTA	0.259
ACCGGACG	0.114
ATGAGACA	-0.0116
GAAATCCC	-0.0066
TGTCAGAA	-0.0161
CGTCCGAG	0.149
